For six sequences, binding signal results are on record in PMC4081100, “A DNA-binding-site landscape and regulatory network analysis for NAC transcription factors in Arabidopsis thaliana”.

Holding throughout (assay): universal protein binding microarray (PBM); transcription factors of Arabidopsis thaliana; high values mean tight binding
Holding throughout (details): protein: recombinant; tags: GST; chain copies: 2; dsDNA, one strand shown

The target of one assay is T1, GST-ANAC092(1-176) (Arabidopsis thaliana, UniProt Q9FKA0 1-176).
T1 sequence: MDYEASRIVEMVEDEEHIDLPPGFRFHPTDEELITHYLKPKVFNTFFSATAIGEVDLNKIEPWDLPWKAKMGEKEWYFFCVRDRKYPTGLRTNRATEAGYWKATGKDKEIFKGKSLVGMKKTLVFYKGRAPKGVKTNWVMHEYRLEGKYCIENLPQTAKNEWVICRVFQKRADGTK
In a few lines:
(§1)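 For zinc-finger proteins, zinc acetate was added while GST-tagged NAC-domain, full-length or DNA-binding-domain proteins were induced in cells. Purification used glutathione–Sepharose 4B, and quantification used A280 or anti-GST western blot. Custom all-10-mer Agilent 4 × 180K arrays, made double-stranded by primer extension, each received a protein at 200 to 500 nM final in duplicate. Scoring covered gapped and ungapped 8-mers, with binding given as the normalised enrichment score (E-score).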

In the next assay the target is GST-NTL6(1-168) (Arabidopsis thaliana, UniProt Q9SCK6 1-168). In a few lines: as §1
The next assay deals with T2, GST-ANAC019 NAC domain (Arabidopsis thaliana, UniProt Q9C932 14-162).
T2 sequence: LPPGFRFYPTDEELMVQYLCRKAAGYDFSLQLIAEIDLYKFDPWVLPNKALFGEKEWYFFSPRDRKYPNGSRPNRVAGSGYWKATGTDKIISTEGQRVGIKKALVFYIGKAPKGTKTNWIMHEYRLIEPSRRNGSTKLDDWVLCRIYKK
Summed up: as §1

Another assay deals with T3, GST-ANAC055(1-171) (Arabidopsis thaliana, UniProt Q9LDY8 1-171).
T3 sequence: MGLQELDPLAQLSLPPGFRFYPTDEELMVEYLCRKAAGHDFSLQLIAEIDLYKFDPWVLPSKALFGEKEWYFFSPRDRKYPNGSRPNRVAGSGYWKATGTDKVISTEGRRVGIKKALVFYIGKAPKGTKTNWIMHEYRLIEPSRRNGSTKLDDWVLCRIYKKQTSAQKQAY
In a few lines:
as §1

The target in another assay is T4, GST-ATAF1 NAC domain (Arabidopsis thaliana, UniProt Q39013 7-158).
T4 sequence: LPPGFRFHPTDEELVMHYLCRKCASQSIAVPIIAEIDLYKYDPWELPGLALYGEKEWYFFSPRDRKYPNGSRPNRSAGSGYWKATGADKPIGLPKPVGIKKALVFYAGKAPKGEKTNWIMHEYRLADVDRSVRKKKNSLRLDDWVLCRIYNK
Summed up:
as §1

Assay [1] deals with T5, GST-ANAC092(1-285) full length (Arabidopsis thaliana, UniProt Q9FKA0 1-285).
T5 sequence: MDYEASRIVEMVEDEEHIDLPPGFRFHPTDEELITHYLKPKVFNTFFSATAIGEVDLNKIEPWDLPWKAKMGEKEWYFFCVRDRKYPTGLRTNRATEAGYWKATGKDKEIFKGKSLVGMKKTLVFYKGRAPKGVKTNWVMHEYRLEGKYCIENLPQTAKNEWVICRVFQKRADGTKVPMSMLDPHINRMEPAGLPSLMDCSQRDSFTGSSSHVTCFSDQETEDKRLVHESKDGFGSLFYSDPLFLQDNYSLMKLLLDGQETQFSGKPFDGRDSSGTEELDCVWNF
In a few lines:
as §1

A further assay concerns the target T6, GST-NAP(1-166) (Arabidopsis thaliana, UniProt O49255 1-166).
T6 sequence: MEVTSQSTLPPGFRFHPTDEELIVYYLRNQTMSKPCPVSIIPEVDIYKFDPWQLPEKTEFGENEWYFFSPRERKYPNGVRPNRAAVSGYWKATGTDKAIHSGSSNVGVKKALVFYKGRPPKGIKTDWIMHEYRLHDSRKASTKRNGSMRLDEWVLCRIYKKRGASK
In a few lines: as §1

For another assay, the target named is T7, GST-NST2(1-184) (Arabidopsis thaliana, UniProt Q9M274 1-184).
T7 sequence: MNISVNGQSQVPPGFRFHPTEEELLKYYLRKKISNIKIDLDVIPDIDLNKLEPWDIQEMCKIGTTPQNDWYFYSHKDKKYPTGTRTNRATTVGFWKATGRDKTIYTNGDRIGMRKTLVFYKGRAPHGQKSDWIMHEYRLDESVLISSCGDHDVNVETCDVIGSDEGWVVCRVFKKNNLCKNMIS
In a few lines:
as §1

For the next assay, the target named is T8, GST-NTL8 NAC domain (Arabidopsis thaliana, UniProt Q9XIN7 14-156).
T8 sequence: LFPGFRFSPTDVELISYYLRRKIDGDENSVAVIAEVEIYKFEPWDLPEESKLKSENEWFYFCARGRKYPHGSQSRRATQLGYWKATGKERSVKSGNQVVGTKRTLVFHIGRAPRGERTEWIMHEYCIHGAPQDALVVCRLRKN
In a few lines:
as §1

In a further assay the target is T9, GST-SND1(1-203) (Arabidopsis thaliana, UniProt Q9LPI7 1-203).
T9 sequence: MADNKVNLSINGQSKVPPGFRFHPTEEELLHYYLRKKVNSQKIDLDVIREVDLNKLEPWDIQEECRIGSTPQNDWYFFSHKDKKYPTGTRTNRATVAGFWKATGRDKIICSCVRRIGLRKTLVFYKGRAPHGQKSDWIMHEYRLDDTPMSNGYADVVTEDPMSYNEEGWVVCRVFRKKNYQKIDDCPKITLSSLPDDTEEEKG
Summed up:
as §1

Another assay concerns the target T10, GST-VND3 NAC domain (Arabidopsis thaliana, UniProt Q9FH59 12-162).
T10 sequence: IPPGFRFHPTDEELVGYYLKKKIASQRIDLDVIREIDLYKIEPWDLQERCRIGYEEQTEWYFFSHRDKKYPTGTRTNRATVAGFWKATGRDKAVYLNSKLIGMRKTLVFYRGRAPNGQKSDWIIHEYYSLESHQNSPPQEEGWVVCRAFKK
In a few lines:
as §1

The next assay addresses T11, GST-VND7 NAC domain (Arabidopsis thaliana, UniProt Q9C8W9 9-158).
T11 sequence: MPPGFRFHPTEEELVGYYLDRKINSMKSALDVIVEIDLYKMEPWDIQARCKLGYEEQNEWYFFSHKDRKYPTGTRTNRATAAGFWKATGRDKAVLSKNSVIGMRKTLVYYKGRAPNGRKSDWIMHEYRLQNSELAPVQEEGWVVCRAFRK
In a few lines:
as §1

Chain of GST-NTL6(1-168) (Q9SCK6 1-168): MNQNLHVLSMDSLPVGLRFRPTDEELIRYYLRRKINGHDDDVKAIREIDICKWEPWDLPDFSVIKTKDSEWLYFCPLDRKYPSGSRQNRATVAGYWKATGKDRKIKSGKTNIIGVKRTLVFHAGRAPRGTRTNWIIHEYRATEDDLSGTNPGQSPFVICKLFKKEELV

For the sequence CAAGTAAC, the binding signal amounted to 0.352 E-score in the assay with GST-ANAC092(1-176); 0.316 E-score in the assay with GST-NTL6(1-168); 0.134 E-score in the assay with GST-ANAC019 NAC domain; 0.203 E-score with GST-ANAC055(1-171); 0.0948 E-score with GST-ATAF1 NAC domain; 0.408 E-score in assay [1]. The binding signal came to 0.0502 E-score with GST-NAP(1-166); 0.298 E-score with GST-NST2(1-184); 0.185 E-score with GST-NTL8 NAC domain; 0.301 E-score in the assay with GST-SND1(1-203); 0.209 E-score in the assay with GST-VND3 NAC domain; 0.0947 E-score with GST-VND7 NAC domain.

For the sequence TGCCGTAA, the binding signal with GST-ANAC092(1-176) was found to be 0.432 E-score; with GST-NTL6(1-168), 0.114 E-score; with GST-ANAC019 NAC domain, 0.448 E-score; with GST-ANAC055(1-171), 0.408 E-score; with GST-ATAF1 NAC domain it was 0.436 E-score; in assay [1] it was 0.433 E-score. Also, the binding signal in the assay with GST-NAP(1-166) stood at 0.402 E-score; with GST-NST2(1-184) it was 0.328 E-score; in the assay with GST-NTL8 NAC domain, 0.324 E-score; in the assay with GST-SND1(1-203) it was 0.457 E-score; in the assay with GST-VND3 NAC domain, 0.437 E-score; in the assay with GST-VND7 NAC domain it was 0.449 E-score.

Take ACGCAAAT: the binding signal with GST-ANAC092(1-176) was determined as 0.418 E-score; with GST-NTL6(1-168), 0.0591 E-score; with GST-ANAC019 NAC domain, 0.268 E-score; with GST-ANAC055(1-171), 0.232 E-score; with GST-ATAF1 NAC domain, 0.262 E-score; in [1], 0.42 E-score. Moreover, the binding signal stood at 0.235 E-score in the assay with GST-NAP(1-166); 0.265 E-score with GST-NST2(1-184); 0.0579 E-score with GST-NTL8 NAC domain; 0.325 E-score with GST-SND1(1-203); 0.325 E-score with GST-VND3 NAC domain; 0.281 E-score with GST-VND7 NAC domain.

As to CACGTTTC, the binding signal in the assay with GST-ANAC092(1-176) turned out to be 0.424 E-score; with GST-NTL6(1-168) it was 0.107 E-score; with GST-ANAC019 NAC domain it was 0.381 E-score; with GST-ANAC055(1-171), 0.375 E-score; with GST-ATAF1 NAC domain it was 0.383 E-score; in [1], 0.432 E-score. Also, the binding signal with GST-NAP(1-166) was found to be 0.332 E-score; with GST-NST2(1-184), 0.286 E-score; with GST-NTL8 NAC domain it was 0.217 E-score; with GST-SND1(1-203), 0.299 E-score; with GST-VND3 NAC domain, 0.262 E-score; with GST-VND7 NAC domain it was 0.298 E-score.

Turning to ATTGAGTA, the binding signal is 0.329 E-score with GST-ANAC092(1-176); 0.135 E-score in the assay with GST-NTL6(1-168); 0.143 E-score with GST-ANAC019 NAC domain; 0.176 E-score in the assay with GST-ANAC055(1-171); 0.251 E-score with GST-ATAF1 NAC domain; 0.365 E-score in assay [1]. Also, the binding signal with GST-NAP(1-166) was 0.0897 E-score; with GST-NST2(1-184) it was 0.312 E-score; with GST-NTL8 NAC domain it was 0.129 E-score; with GST-SND1(1-203) it was 0.404 E-score; with GST-VND3 NAC domain it was 0.282 E-score; with GST-VND7 NAC domain it was 0.258 E-score.

Regarding GTTGCGTA, the binding signal with GST-ANAC092(1-176) was determined as 0.486 E-score; with GST-NTL6(1-168) it was 0.184 E-score; with GST-ANAC019 NAC domain, 0.461 E-score; with GST-ANAC055(1-171), 0.431 E-score; with GST-ATAF1 NAC domain, 0.415 E-score; in assay [1], 0.49 E-score. Also, the binding signal with GST-NAP(1-166) stood at 0.477 E-score; with GST-NST2(1-184) it was 0.465 E-score; with GST-NTL8 NAC domain, 0.216 E-score; in the assay with GST-SND1(1-203), 0.495 E-score; with GST-VND3 NAC domain, 0.452 E-score; with GST-VND7 NAC domain, 0.466 E-score.
